Compounds with a hit are over-represented: about 0.88% of the library has one in this group of screens.
ERG-DNA inh: qHTS for Small Molecule Inhibitors of the ERG Ets/DNA interaction. fluorescence polarization, His-ERG Ets domain / labelled DNA. Potency, µM (top dose mostly 76.9 µM), inactives show at the highest dose FP activity, negative = inhibition, actives largely listed as inhibitors. 370,000 compounds, 0.028% hits. AID 624246, 2012; active = well fitted inhibition curve with a large enough effect in the polarisation, with a control signal flat; inconclusive = small, poorly fitted or top-dose-only effect, or effect the other way, or a change in a side signal; inactive = no such curve, though single readings can be large or run the other way; the % refers to the polarisation;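 also: polarization taken with two DNA probes labelled with fluorescein and Texas red; % of control where 0% means no effect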
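His-tagged ERG Ets domain (1 uM in the protein solution; 300mM KCl, 50mM Tris-HCl, 1mM EDTA, 1mM DTT, pH 7.5) received compound, then a probe mix of 5 nM fluorescein-DNA and 100nM Texas-615-DNA. Fluorescence polarization was read for both dyes.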
APE1 inh: qHTS Assay for Inhibitors of the Human Apurinic/apyrimidinic Endonuclease 1 (APE1); recombinant APE1, TAMRA/BHQ-2 abasic DNA cleavage fluorescence; Potency, µM (highest dose often 65.8 µM), for inactives: top-dose activity change, negative = inhibition, hits mostly inhibitors; 350,000 compounds, 0.35% hits;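 also: plate controls were vehicle for no effect and reference inhibitor for full effect; nearly all actives have a fitted effect of over 55% in size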
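Enzyme (0.75 nM final) and test compound are incubated 15 min at room temperature before adding 50 nM quenched THF abasic-site duplex. Cleavage dequenches TAMRA, followed at 525/598 nm over three reads one minute apart.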
RECQ1 helicase: qHTS Assay for Inhibitors of RecQ-Like Dna Helicase 1 (RECQ1) | ATP-dependent DNA helicase Q1 (Homo sapiens), P46063 | RECQ1 DNA unwinding, red fluorescence kinetic read | Potency, µM (series often up to 57.3 µM), inactives show top-dose activity, negative = inhibition, actives largely listed as inhibitors | 240,000 compounds, 0.54% hits | AID 2549, 2010;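 also: plate controls were vehicle for no effect and no enzyme for full effect; nearly all actives have a fitted effect of over 30% in size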
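RECQ1T1 50 nM; forked duplex (20 bp + 30-nt ss tails) 200 nM, ATP 2 mM final; pH 8.0, 2 mM MgCl2, 2.5 ug/ml poly(dI-dC); 15 min compound preincubation; discontinuous kinetic read over 2 h at RT.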
WRN inhibitor: qHTS for Inhibitors of WRN Helicase; Bifunctional 3'-5' exonuclease/ATP-dependent helicase WRN (Homo sapiens), Q14191; WRN helicase unwinding, fluorescent forked duplex, kinetic; Potency, µM (series often up to 114 µM), for inactives: at the highest dose activity change, negative = inhibition, most hits filed as inhibitors; 360,000 compounds, 0.46% hits; AID 651768, 2012; also: % is scaled to controls: 0 for no effect and ±100 for the full control effect; nearly all actives have a fitted effect of over 55% in size
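Screening of the MLSMR collection measured strand separation of a quenched forked DNA duplex (100 nM) by 20 nM WRN with 2 mM ATP, all final. Compounds were preincubated with enzyme 15 min at room temperature.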
KAT2A inh: qHTS Assay for Inhibitors of GCN5L2; 390,000 compounds, 0.21% hits; GCN5L2 HAT assay, ThioGlo1 CoA-SH fluorescence; Histone acetyltransferase KAT2A (Homo sapiens), Q92830; Potency, µM (series often up to 58.9 µM), for the others: at the highest dose activity change, negative = inhibition, most hits filed as inhibitors; also: % is scaled to controls: 0 for no effect and ±100 for the full control effect
Target sequence (Q92830 whole entry, looked up): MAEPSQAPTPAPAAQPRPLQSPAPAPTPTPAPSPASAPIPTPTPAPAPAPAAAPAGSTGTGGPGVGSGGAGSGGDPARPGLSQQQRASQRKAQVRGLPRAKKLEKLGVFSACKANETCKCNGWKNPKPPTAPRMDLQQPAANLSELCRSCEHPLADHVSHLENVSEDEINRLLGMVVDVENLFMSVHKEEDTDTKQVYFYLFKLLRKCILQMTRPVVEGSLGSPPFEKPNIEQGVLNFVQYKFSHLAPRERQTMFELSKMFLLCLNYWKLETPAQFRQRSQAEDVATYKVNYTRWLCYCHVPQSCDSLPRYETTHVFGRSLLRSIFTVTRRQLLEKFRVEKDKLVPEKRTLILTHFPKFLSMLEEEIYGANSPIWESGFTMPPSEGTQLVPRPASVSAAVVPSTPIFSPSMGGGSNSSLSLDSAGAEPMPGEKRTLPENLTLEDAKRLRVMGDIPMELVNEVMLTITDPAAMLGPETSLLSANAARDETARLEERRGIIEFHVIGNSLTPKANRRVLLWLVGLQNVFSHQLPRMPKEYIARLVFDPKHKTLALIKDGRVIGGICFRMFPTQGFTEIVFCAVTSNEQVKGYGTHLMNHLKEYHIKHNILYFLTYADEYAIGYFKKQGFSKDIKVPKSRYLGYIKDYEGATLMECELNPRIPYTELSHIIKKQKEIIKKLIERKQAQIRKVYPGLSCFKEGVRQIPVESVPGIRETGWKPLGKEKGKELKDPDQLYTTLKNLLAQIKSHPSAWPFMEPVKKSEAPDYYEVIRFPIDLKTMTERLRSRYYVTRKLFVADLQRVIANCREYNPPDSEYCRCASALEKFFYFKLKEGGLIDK
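GCN5L2 (20 nM) in 50mM HEPES pH 7.5, 0.1mM EDTA, 0.01% Tween-20 preincubated 15 min with compounds at room temperature. Reaction started with H3(1-25) 75uM, acetyl-CoA 70uM, ThioGlo1 50uM; CoA-thiol fluorescence (Ex340/Em540) read at 0 and 20 min.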
BLM inh: qHTS Assay for Inhibitors of Bloom's syndrome helicase (BLM); recombinant BLM DNA unwinding, fluorescence dequenching; Potency, µM (doses to about 56.1 µM), without a hit: top-dose activity change, negative = inhibition, hits mostly inhibitors; 350,000 compounds, 0.2% hits;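 also: plate controls were vehicle for no effect and no enzyme for full effect; nearly all actives have a fitted effect of over 35% in size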
Active calls of the source: *; i = inactive; ? = inconclusive; nt = no result shown; ! = repeats disagree; [ ] = remark or other dose. Unless noted, calls follow the shape of the dose curve; as a rule, active = well fitted curve in the direction sought with a large enough effect; inconclusive = small, poorly fitted or top-dose-only effect, or another doubt; inactive = no such curve, though single readings can be large; an effect the other way counts as inactive or inconclusive. Potency is read from the fitted curve at half-maximal effect.

SMILES | ERG-DNA inh | APE1 inh | RECQ1 helicase | WRN inhibitor | KAT2A inh | BLM inh
CC(C)CN(CC(C)C)c1ccc(C=C2C(=O)NC(=S)NC2=O)cc1[N+](=O)[O-] | nt | 9% | -25% | 56µM* | ? | -16%
O=C(Nc1ccc(Br)cc1C(=O)O)c1ccc2c(c1)C(=O)N(Cc1ccccc1)C2=O | 2% | 18% | nt | ? | -6% | -10%
COc1ccc2c(c1)c(C(=O)O)c(C)n2CC(C)C | 4% | -4% | i | 2% | -3% | -1%
O=S(=O)(Nc1c(O)ccc2ccccc12)c1ccc(F)cc1 | 1% | nt | nt | 50µM* | nt | nt
Cc1ccc(-n2sc3ccccc3c2=O)cc1 | 5% | 4% | -1% | ? | 7.1µM* | -1%
CCOc1ccc(N2C(=O)/C(=C/c3ccc(C)o3)C(=O)NC2=S)cc1 | 36% | -19% | nt | 45µM* | -13% | -16%
CCCCC/C=C\C/C=C\C/C=C\C/C=C\CCCC(=O)NCCO | nt | 1% | -3% | nt | -5% | ?
Cc1c(CC(=O)N2C[C@H]3C[C@@H](C2)c2cccc(=O)n2C3)c(=O)oc2cc(O)c(Cl)cc12 | 5% | 3% | nt | -3% | 20µM* | 1%
COc1cc2oc(=O)c(CC(=O)N3C[C@H]4C[C@@H](C3)c3cccc(=O)n3C4)c(C)c2cc1Cl | -7% | nt | nt | 4% | nt | nt
CC1CCN(C(CC(=O)c2ccccc2)C(=O)c2ccccc2)CC1 (centres undefined) | 21% | nt | nt | 7.9µM* | nt | nt
CCCCC/C=C\C/C=C\C/C=C\C/C=C\CCCC(=O)NCCCC(=O)O | nt | -7% | -25% | nt | 14µM* | 100%
Cc1ccsc1/C=C1\C(=O)NC(=S)N(C)C1=O | 71% | -11% | nt | 50µM* | -4% | 5%
CCOC(=O)C1OC1(C)c1ccccc1 (centres undefined) | nt | 1% | -5% | nt | nt | nt
CCCCC/C=C\C/C=C\C/C=C\C/C=C\CCCC(=O)NCCc1ccc(O)c(O)c1 | nt | ? | -2% | nt | 18µM* | -23%
CC(C)(C)N1C(=O)NC(=O)/C(=C\c2ccc3c(c2)CCN3CCCCl)C1=O | 2% | -19% | ? | -26%[57.1 µM] | -11% | -24%
Cc1ccc(N2C(=O)NC(=O)/C(=C/c3ccc(-c4ccc(C(=O)O)c(Cl)c4)o3)C2=O)cc1 | 33% | ? | i | ? | ? | -1%
Cc1ccc(-n2ncc(C(=O)N3CCN(c4ccc(Cl)cc4)CC3)c2C2CCN(C(=O)OC(C)(C)C)CC2)c(C)c1 | 2% | nt | nt | nt | ? | -9%
O=C1NC(=O)N(c2ccc(Cl)cc2)C(=O)/C1=C\c1ccc(Sc2nc3ccccc3[nH]2)o1 | 131% | ? | 25µM* | 25µM* | ? | -15%
Oc1c(Br)cc(Br)cc1Br | -4% | 9% | -5% | -8% | 2% | -2%
O=C1OC(c2ccc(O)c(S(=O)(=O)O)c2)(c2ccc(O)c(S(=O)(=O)O)c2)c2c(Br)c(Br)c(Br)c(Br)c21 | nt | 18% | -11% | nt | 28µM* | 37%
CO/N=C(/C(=O)NC1C(=O)N2C(C(=O)O)=C(CSc3nc(=O)c(O)nn3C)CSC12)c1csc(N)n1 (centres undefined) | nt | ? | -3% | nt | -12% | -5%
C[C@@H]1O[C@@H](O[C@@H]2C=C3CC[C@@H]4[C@H](CC[C@]5(C)[C@@H](c6ccc(=O)oc6)CC[C@]45O)[C@@]3(C)CC2)[C@H](O)[C@H](O)[C@H]1O | nt | 29%[21 µM] | nt | nt | nt | nt
COC(=O)C12CC3=CCC4C(=O)N(c5ccccc5)C(=O)C4C3Cc3ccccc3[C@@H]1CNC2=O (some centres undefined) | nt | -2% | i | nt | nt | 4%
O=C(Cl)C(Cl)(Cl)Cl | nt | -5% | 6% | nt | nt | nt
NC1CCC(CC2CCC(N)CC2)CC1 (centres undefined) | nt | 18% | -1% | nt | nt | nt
SMILES | ERG-DNA inh | APE1 inh | RECQ1 helicase | WRN inhibitor | KAT2A inh | BLM inh
COC(=O)NC/C=C\c1nc(CC/C=C\C(=O)O[C@H]2C[C@H]3CC(=O)O[C@@H](/C=C\CC(C)C)C[C@@H]4CC[C@H](C)[C@H](C[C@@H](OC)C[C@H](C2)O3)O4)co1 | nt | -11%[12.4 µM] | i[11.5 µM] | nt | nt | -2%[12.4 µM]
Nn1cnnc1 | nt | 2% | -2% | nt | nt | nt
CCCCC/C=C\C/C=C\C/C=C\C/C=C\CCCC(=O)N(Cc1ccc(O)c(Cl)c1)Cc1ccc(O)c(Cl)c1 | nt | 4% | 4% | nt | ? | 32µM*
Clc1ccc(CS[C@@H](Cn2ccnc2)c2ccc(Cl)cc2Cl)cc1 | nt | nt | i | nt | 13µM* | 1%[21.4 µM]
Cc1ccc(/C=C2\C(=O)NC(=S)N(c3cccc(F)c3)C2=O)o1 | 44% | -6% | nt | 50µM* | -28% | -11%
[Cd+2].[Cl-].[Cl-] | nt | 0.79µM* | 35µM* | nt | nt | nt
CCCCC/C=C\C/C=C\C/C=C\C/C=C\CCCC(=O)NCC(=O)O | nt | ? | 3.5µM*! | nt | 6.3µM* | -12%
COc1ccc(/C=C2\C(=O)NC(=S)N(C)C2=O)cc1C | 5% | 1% | 1% | 20µM* | -2% | -3%
NCC[C@H](O)C(=O)N[C@@H]1C[C@H](N)[C@@H](O[C@H]2O[C@H](CN)[C@@H](O)[C@H](O)[C@H]2N)[C@H](O[C@@H]2O[C@H](CO)[C@@H](O)[C@H]2O)[C@H]1O | nt | -1%[21 µM] | nt | nt | nt | nt
CC[C@H](C)/C=C(C)/C=C/C1=CC2=C(Cl)C(=O)[C@@](C)(OC(C)=O)C(=O)C2=CO1 | 14% | nt | nt | 45µM* | nt | nt
CCC(CO)NC(=O)C1C=C2c3cccc4[nH]cc(c34)CC2N(C)C1 (centres undefined) | 33% | 1% | -7% | -12% | -3% | -15%
CN1CCN(c2ccc(/C=C3\C(=O)NC(=S)N(c4cccc(Br)c4)C3=O)o2)CC1 | 2% | 3% | 14µM* | ? | -1% | -13%
CN1C(=O)/C(=C\c2ccc(N3CCCCCC3)cc2)C(=O)NC1=S | 26% | 7% | -6% | -17% | -4% | -7%
CN1C(=O)/C(=C/c2ccc(Cl)s2)C(=O)NC1=S | 46% | -9% | nt | 14µM* | -18% | 0%
C=Cc1cc(OC)c2c(c1)c(=O)oc1c2cc(OC)c2c(O)ccc(C3OC(C)C(O)C(C)(O)C3O)c21 (centres undefined) | ? | nt | nt | 10µM* | nt | nt
N#CC(C#N)=NNc1ccc(S(N)(=O)=O)cc1 | 9% | ? | i | 56µM* | -6% | -16%
CCC1CN2CCC1CC2C(Oc1cc2ccccc2c2ccccc12)c1ccnc2ccc(O)cc12 (centres undefined) | nt | -3%[12.4 µM] | 11%[11.5 µM] | nt | nt | -2%[12.4 µM]

Compound activity from PubChem BioAssay.
